From PubChem BioAssay (NCATS)
Where “and” joins values, the source holds several entries; their conditions need not be identical. Equal values may be shown once. Inconclusive results are not listed. Values without a mark were called inactive. Calls of active or inactive are those of the source. Calls follow the shape of the dose curve; as a rule, active = well fitted inhibition curve with a large enough effect in the signal ratio, with a control signal flat (not every such curve was filed as active); inconclusive = small, poorly fitted or top-dose-only effect, or effect the other way, or a change in a side signal; inactive = flat fitted curve, though single readings scatter; the % refers to the signal ratio.

Biological target: Thyroid hormone receptor beta (Homo sapiens) (UniProt P10828)
Sequence (P10828 whole entry, looked up): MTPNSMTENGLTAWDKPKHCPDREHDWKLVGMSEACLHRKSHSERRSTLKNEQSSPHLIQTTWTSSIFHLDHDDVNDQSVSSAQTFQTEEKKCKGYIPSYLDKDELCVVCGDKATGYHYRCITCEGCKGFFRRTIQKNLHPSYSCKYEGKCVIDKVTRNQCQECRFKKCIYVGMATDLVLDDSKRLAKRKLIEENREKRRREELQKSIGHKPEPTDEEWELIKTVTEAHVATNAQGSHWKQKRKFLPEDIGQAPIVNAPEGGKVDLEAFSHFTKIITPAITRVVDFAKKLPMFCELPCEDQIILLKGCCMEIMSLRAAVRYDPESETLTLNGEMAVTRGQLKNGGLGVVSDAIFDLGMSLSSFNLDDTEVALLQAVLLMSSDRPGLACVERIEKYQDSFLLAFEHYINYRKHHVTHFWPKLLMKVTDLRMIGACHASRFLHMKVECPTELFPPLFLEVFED
Assay: qHTS assay for small molecule antagonists of thyroid hormone receptor beta signaling (AID 588547);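 as to activity change % (negative = inhibition): cells stimulated with 0.4 nM T3 agonist during compound exposure; series mostly up to about 77 µM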
Conditions: TR-UAS-bla HEK293, beta-lactamase ratio, antagonist mode, 18 h
Source text: NIH Chemical Genomics Center [NCGC] U.S. Environmental Protection Agency [EPA] National Institutes of Environmental Health Sciences [NIEHS] National Toxicology Program [NTP] NCGC Assay Overview Thyroid hormone receptor (TR) belongs to nuclear hormone receptor superfamily. There are two subtypes for TR: TR-alpha and TR-beta. TR-beta plays a major role in regulating plasma cholesterol levels and it mediates the biological activities of thyroid hormone. Screening environmental chemicals on TR-beta signaling will provide important information for the mechanism of compound action.
NCGC Assay Protocol Summary Using a beta-lactamase reporter-gene under control of the TR response element, a cell-based assay [GeneBLAzer TR-UAS-bla-GripTite assay developed by Invitrogen] was used to measure TR-beta signaling in antagonist mode. TR-UAS-bla-GripTite HEK 293 cells were used with assay medium containing 2% charcoal/dextran FBS, 0.1 mM NEAA and 1 mM sodium pyruvate. The assay was performed in clear bottom black Greiner 1536-well plates. Library compounds were measured for their ability to inhibit the reporter gene activity. Compounds were screened in a titration series in 1536-well format. The fluorescence intensity (405 nm excitation, 460/530 nm emission) was measured using an EnVision plate reader. […] Concentration-response titration points for each compound were fitted to the Hill equation yielding concentrations of half-maximal inhibition (IC50) and maximal response (efficacy) values. qHTS protocol for TR-beta beta-lactamase assay in antagonist mode [Step] [Parameter] [Value] [Description] 1. Reagent; 5 uL; 2500 cells/well 2. Incubation; 37 C for 4 hrs 3. Compounds; 23 nL; 0.59 nM to 92 uM 4. Controls (DMSO); 23 nL 5. Agonist (Stimulator); 1uL; T3 at 0.4nM (final) concentrations 6. Incubation; 37 C for 18 hrs 7. Detection reagent; 1 uL of CCF4-dye 8. Incubation; RT for 2 hrs 9. Detection; Fluorescence; Envision plate reader
% is scaled to controls: 0 for no effect and ±100 for the full control effect; potency is read from the fitted curve at half-maximal effect.

SMILES	activity change % (negative = inhibition)	Potency
CC(C)[C@H](C(=O)O[C@H](C#N)c1cccc(Oc2ccccc2)c1)c1ccc(Cl)cc1	-0.522%	–
O=C(O)COc1ccc(Cl)cc1	-4.24%	–
CCOP(=S)(Oc1cnc(C(C)(C)C)nc1)OC(C)C (stereo not given)	4.48%	–
Nc1c(Cl)c(F)nc(OCC(=O)O)c1Cl	11.1%	–
COc1cnc(OC)n2nc(NS(=O)(=O)c3c(OCC(F)F)cccc3C(F)(F)F)nc12	9.04%	–
O=C1NCCN1Cc1ccc(Cl)nc1	2.45%	–
Cc1cc(C)nc(NC(=O)NS(=O)(=O)c2ccccc2C(=O)OC2COC2)n1	4.53%	–
CCNc1nc(Cl)nc(NC(C)(C)C)n1	-28%	–
CC(C)C1(C)N=C(c2nc3ccccc3cc2C(=O)O)NC1=O (stereo not given)	9.94%	–
CNC(=O)Oc1ccc(N(C)C)c(C)c1	-0.485%	–
CCOP(=S)(OCC)OC(Cl)C(Cl)(Cl)Cl (stereo not given)	7.52%	–
CC(C)C1(C)N=C(c2ncccc2C(=O)O)NC1=O (stereo not given)	2.89%	–
OC(Cn1cncn1)(c1ccc(F)cc1)c1ccccc1F (stereo not given)	10.3%	–
C=CC(=O)NCO	0.0569%	–
CCNC(=O)NC(=O)/C(C#N)=N/OC	5.55%	–
CC(C1CC1)C(O)(Cn1cncn1)c1ccc(Cl)cc1 (stereo not given)	-18.1%	–
CC(C)CCCCCCOC(=O)c1ccccc1C(=O)OCCCCCCC(C)C	-2.48%	–
CC(C)Oc1cc(-n2nc(C(C)(C)C)oc2=O)c(Cl)cc1Cl	-6.22%	–
CC1=C(C(=O)Nc2ccccc2)S(=O)(=O)CCO1	–	39.8 µM (active)
CCOc1ccc(C(C)(C)COCc2cccc(Oc3ccccc3)c2)cc1	2.33%	–

SMILES	activity change % (negative = inhibition)	Potency
CC1=C(C(=O)Nc2ccccc2)SCCO1	3.71%	–
C#CCO	-4.81%	–
O=S1OC[C@@H]2[C@H](CO1)[C@@]1(Cl)C(Cl)=C(Cl)[C@]2(Cl)C1(Cl)Cl (stereo not given in full)	3.09%	–
Cc1nn(-c2cc(NS(C)(=O)=O)c(Cl)cc2Cl)c(=O)n1C(F)F	-13.9%	–
O=C(O)C1C(C(=O)O)C2(Cl)C(Cl)=C(Cl)C1(Cl)C2(Cl)Cl (stereo not given)	-20.8%	–
CCCOc1nn(C(=O)NS(=O)(=O)c2ccccc2C(=O)OC)c(=O)n1C	10.6%	–
CCOP(=S)(OCC)SCn1nnc2ccccc2c1=O	-2.51%	–
O=P(O)(O)CCCl	22.1% and 18.2%	–
CCOP(OCC)OCC	9.21%	–
COP(=S)(OC)Oc1c(Cl)cc(C)cc1Cl	7.32%	–
CCOP(=O)(OCC)OC(Cl)C(Cl)(Cl)Cl (stereo not given)	-2.35%	–
C/C(=N\NC(=O)Nc1cc(F)cc(F)c1)c1ncccc1C(=O)O	-6.39%	–
CCOP(=O)(OCC)Oc1ccc2c(C)c(Cl)c(=O)oc2c1	-0.271%	–
CN(C)c1nc(=O)n(C2CCCCC2)c(=O)n1C	-5.49%	–
CC(C)=CC1[C@H](C(=O)OCc2cccc(Oc3ccccc3)c2)C1(C)C (stereo not given in full)	2.1%	–
COP(=S)(OC)Oc1ccc([N+](=O)[O-])c(C)c1	7.88%	–
CSC1=N[C@@](C)(c2ccccc2)C(=O)N1Nc1ccccc1	-28.6%	–
C1=Cc2cccc3cccc1c23	1.99%	–
Clc1ccc([C@@]2(Cn3cncn3)C[C@H](Br)CO2)c(Cl)c1	2.29%	–
O=[N+]([O-])Nc1nccn1Cc1ccc(Cl)nc1	-3.59%	–
